# This is part of a sample that, as a whole, favours compounds with a hit. Of some 79,000 tested, about 15% had one in any assay. Unmarked numbers belong to inactive results. Active and inactive are the calls of the source. Cut-off read from the data, not from the text of the source: active = growth inhibition above about 70%; inactive = the rest.
# Legend:
# [1] = NCI Yeast Anticancer Drug Screen. Data for the rad50 strain (AID 155);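 note: 0% = growth of vehicle-only cultures of the same strain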; settings: S. cerevisiae rad50 strain growth inhibition, stronger effect = higher value
# How it was run: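 Yeast carrying a defined DNA repair defect were exposed to test compounds, and growth was compared with vehicle-treated controls to give percent inhibition.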
# [2] = NCI Yeast Anticancer Drug Screen. Data for the mec2-1 strain (AID 157); settings: S. cerevisiae mec2-1 strain, stronger effect = higher value
# How it was run: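 Vehicle-treated cultures served as reference for growth inhibition of compound-exposed mec2-1 yeast.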
# [3] = NCI Yeast Anticancer Drug Screen. Data for the sgs1 mgt1 strain (AID 161);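 note: 0% = growth of cultures given vehicle only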; settings: S. cerevisiae sgs1 mgt1 strain, stronger effect = higher value
# How it was run: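 Mutant yeast exposed to compound; growth scored against vehicle-only wells.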
# [4] = NCI Yeast Anticancer Drug Screen. Data for the cln2 rad14 strain (AID 165);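 note: 0% = growth equal to vehicle treated cultures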; settings: S. cerevisiae cln2 rad14 strain, stronger effect = higher value
# How it was run: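 Each compound was tested on cln2 rad14 yeast. Inhibition of growth was calculated against vehicle-exposed controls.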
# [5] = NCI Yeast Anticancer Drug Screen. Data for the bub3 strain (AID 167); settings: S. cerevisiae bub3 mutant strain, stronger effect = higher value
# How it was run: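 Compounds were applied to a genetically altered yeast strain carrying a cell-cycle control defect. Growth inhibition was scored against vehicle-treated controls.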
# [6] = NCI Yeast Anticancer Drug Screen. Data for the mlh1 rad18 strain (AID 175); settings: S. cerevisiae mlh1 rad18 strain growth inhibition, stronger effect = higher value
# How it was run: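 Vehicle-treated cultures served as the reference for growth inhibition in a yeast strain carrying DNA damage repair alterations exposed to each compound.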
# [7] = at 5.0 µM (retest, dose inferred, filed as 0.5)
# [8] = at 50.0 µM (retest, dose inferred, filed as 5.0)
SMILES,"growth inhibition [1, 7]","growth inhibition [1, 8]","growth inhibition [2, 7]","growth inhibition [2, 8]","growth inhibition [3, 7]","growth inhibition [3, 8]","growth inhibition [4, 7]","growth inhibition [4, 8]","growth inhibition [5, 7]","growth inhibition [5, 8]","growth inhibition [6, 7]","growth inhibition [6, 8]"
CN(C)c1cc(N)c(Cc2c(N)cc(N(C)C)cc2Cl)c(Cl)c1,5%,97% (active),-2%,97% (active),-4%,98% (active),8%,96% (active),6%,97% (active),1%,97% (active)
CC(O)C(=O)NCCc1ccccc1 (centres undefined),8%,4%,-3%,-2%,-1%,1%,2%,3%,-1%,-2%,4%,10%
CSS(C)(=O)=O,59%,98% (active),6%,99% (active),10%,99% (active),-4%,98% (active),-1%,99% (active),3%,95% (active)
COc1cccc(NC(=O)c2c(SC)c(C#N)c(=O)n(N)c2N)c1,4%,99% (active),10%,99% (active),7%,99% (active),7%,98% (active),7%,99% (active),8%,99% (active)
COc1ccc(/C(C#N)=C/c2cccc(N)c2)cc1,6%,16%,3%,10%,1%,27%,2%,2%,13%,42%,-30%,12%
CCC(=O)c1ccc([N+](=O)[O-])o1,12%,97% (active),5%,99% (active),13%,100% (active),-6%,99% (active),13%,100% (active),3%,98% (active)
CCCCN(CCCC)C(=O)C(C)OC(C)=O (centres undefined),0%,25%,-4%,0%,-3%,6%,10%,1%,-2%,-8%,-38%,8%
O=C(/C=C/c1ccccc1)c1ccc(N=Cc2ccccc2)cc1,-37%,30%,6%,21%,2%,68%,1%,6%,7%,54%,8%,38%
Cc1ccc2[nH]cc(CC(=O)O)c2c1,95% (active),99% (active),97% (active),100% (active),99% (active),100% (active),42%,99% (active),99% (active),100% (active),85% (active),99% (active)
NCCN1C(=O)CNC1=S,-23%,30%,-1%,-4%,3%,3%,0%,-3%,-1%,-5%,10%,17%
CN(C)CNC(=S)S,98% (active),99% (active),97% (active),100% (active),100% (active),100% (active),97% (active),51%,99% (active),100% (active),97% (active),98% (active)
CCC(CC)(c1ccccc1)C(O)c1ccccc1 (centres undefined),11%,94% (active),-1%,98% (active),6%,98% (active),7%,95% (active),6%,94% (active),2%,96% (active)
O=C(O)/C=C\C(=O)NNc1ccccc1,12%,96% (active),-2%,95% (active),5%,98% (active),10%,82% (active),14%,99% (active),-7%,94% (active)
Clc1ccc(-n2ncc3c(Cl)nc(Cl)nc32)cc1,98% (active),99% (active),99% (active),99% (active),100% (active),99% (active),97% (active),98% (active),99% (active),99% (active),99% (active),99% (active)
O=C(O)c1ccc(-c2ccccc2)cc1,12%,80% (active),0%,38%,12%,69%,-1%,39%,-1%,42%,-1%,47%
Cc1ccccc1OCc1cccc(Cl)c1,8%,23%,-1%,4%,4%,43%,9%,-10%,4%,17%,-5%,6%
S=c1sc2ccccc2n1CCNc1ccccc1,8%,90% (active),-3%,73% (active),4%,98% (active),7%,25%,6%,92% (active),-10%,64%
Cc1cc(C(=O)c2ccccc2Cl)ccc1O,10%,98% (active),-5%,99% (active),3%,98% (active),-2%,98% (active),-3%,99% (active),10%,98% (active)
O=C1C=CC(=O)C2=C1CC=CC2,-12%,99% (active),-2%,99% (active),29%,100% (active),-6%,75% (active),26%,100% (active),48%,97% (active)
Oc1ccc(Cc2cccc(Cl)c2)c(O)c1,-1%,92% (active),-7%,96% (active),-4%,97% (active),4%,98% (active),0%,92% (active),-3%,90% (active)
Cc1ccccc1N=NC(C#N)C#N,82% (active),99% (active),40%,100% (active),85% (active),100% (active),39%,99% (active),68%,100% (active),78% (active),99% (active)
COc1ccc(N=NC(C#N)C#N)cc1,32%,95% (active),6%,97% (active),24%,98% (active),2%,96% (active),1%,98% (active),-10%,96% (active)
CC(C)c1cc([N+](=O)[O-])c(O)c([N+](=O)[O-])c1,46%,92% (active),14%,75% (active),13%,78% (active),18%,76% (active),29%,89% (active),24%,91% (active)
CC1=C(/C=C/C(C)=C/C(=O)O)C(C)(C)CCC1,2%,67%,-2%,47%,3%,83% (active),3%,43%,4%,64%,-36%,64%
O=c1c2ccccc2ncn1O,-1%,93% (active),1%,54%,8%,98% (active),10%,21%,5%,89% (active),-12%,81% (active)
CCCCC(CC)CNC(=O)CI (centres undefined),11%,66%,-2%,22%,6%,73% (active),9%,6%,9%,76% (active),-13%,51%
CCCCC(CC)CNC(=O)/C=C\C(=O)O (centres undefined),15%,85% (active),11%,67%,10%,96% (active),-3%,60%,6%,83% (active),15%,91% (active)
